# PubChem BioAssay AID720690 (Broad Institute, 2013)
# Potency and affinity values are given separately. Activity calls are given as the source filed them.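 Rule for the calls: active = every repeat run showing a signal drop whose fitted half-maximal concentration is at most twice the top tested concentration; inconclusive = repeat runs disagree, or flat partial drop, or poor fit; inactive = the rest.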
# Experiment: general mammalian cell viability loss – activator set, cherry-pick, cytotoxicity control for miR-122 modulator project, dose response (AID 720690);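 note: 0% = neutral control wells and -100% = MG132 cytotoxic control wells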
# Conditions: HEK293T viability, CellTiter-Glo luminescence, 48 h; series mostly up to 26 µM; activity change, negative = cytotoxicity: at the top concentration
row,Compound,"activity change, negative = cytotoxicity"
1,COc1ccc(CNC(=O)C[C@H]2CC[C@H]3[C@H](COc4ccc(NC(=O)C(C)C)cc4C(=O)N3C)O2)cc1,-5.37% (inactive)
2,Cn1c(-c2ccc(N)cc2)nc2ccccc21,-17.9% (inactive)
3,CCCNC(=O)C[C@@H]1CC[C@@H]2[C@@H](COc3ccc(NC(=O)c4ccc(C(F)(F)F)cc4)cc3C(=O)N2C)O1,-6.55% (inactive)
4,CN1C(=O)c2cc(NC(=O)c3ccc4c(c3)OCO4)ccc2OC[C@H]2O[C@H](CC(=O)O)CC[C@@H]21,1.22% (inactive)
5,CCS(=O)(=O)Nc1ccc2c(c1)C(=O)N(C)C[C@@H](OC)[C@H](C)CN(CC1CCCC1)[C@H](C)CO2,-3.76% (inactive)
6,Cc1cc(C(=O)Nc2ccc3c(c2)C(=O)N(C)[C@H]2CC[C@H](CC(=O)N[C@@H](C)c4ccccc4)O[C@H]2CO3)no1,-13% (inactive)
7,CCCNC(=O)Nc1ccc2c(c1)C(=O)N(C)[C@@H]1CC[C@H](CC(=O)NCC3CCCCC3)O[C@H]1CO2,3.61% (inactive)
8,CN(C)C(=O)c1ccc(NC(=O)c2cc(-n3cnnc3)ccc2Cl)cc1,0.004% (inactive)
9,COCC(=O)N(C)C[C@H]1Oc2cc(-c3ccccc3F)ccc2S(=O)(=O)N([C@@H](C)CO)C[C@@H]1C,-13.7% (inactive)
10,C/C=C/c1ccc([C@H]2[C@@H](CNC(=O)c3ccncc3)N(C(=O)CC)[C@H]2CO)cc1,-7% [at 23.5 µM] (inactive)
11,Cc1cc(C)nc(NS(=O)(=O)c2ccc(NC(=S)NC(=O)C3CCCC3)cc2)n1,-1.38% (inactive)
12,CCCC(=O)Nc1ccc2c(c1)C(=O)N(C)[C@@H]1CC[C@H](CC(=O)NCC(F)(F)F)O[C@H]1CO2,5.51% (inactive)
13,CNC(=O)C[C@@H]1CC[C@H]2[C@@H](COc3ccc(NC(=O)NC(C)C)cc3C(=O)N2C)O1,-0.66% [at 23.5 µM] (inactive)
14,CN(C[C@H]1N[C@@H](CO)[C@H]1c1ccc(-c2ccccc2)cc1)C(=O)C1CCC1,-13.6% (inactive)
15,CCNC(=O)C[C@H]1CC[C@H]2[C@@H](COc3ccc(NC(=O)c4ccccc4)cc3C(=O)N2C)O1,-7.25% (inactive)
16,COc1cc(N)c(Cl)cc1NC(=O)c1ccccc1,-16.9% (inactive)
17,C[C@@H]1CN([C@@H](C)CO)S(=O)(=O)c2ccc(/C=C/c3ccccc3)cc2O[C@@H]1CN(C)C(=O)NC1CCCCC1,-4.62% (inactive)
18,COc1cccc(CNC(=O)C[C@@H]2CC[C@H]3[C@H](COc4ccc(NS(=O)(=O)c5ccccc5F)cc4C(=O)N3C)O2)c1,-13.5% (inactive)
19,CNC(=O)C[C@H]1CC[C@H]2[C@H](COc3ccc(NC(=O)c4cccc(F)c4)cc3C(=O)N2C)O1,-2.89% (inactive)
20,CNC(=O)C[C@H]1CC[C@H]2[C@@H](COc3ccc(NC(=O)c4cccc(OC)c4)cc3C(=O)N2C)O1,-3.39% (inactive)

row,Compound,"activity change, negative = cytotoxicity"
1,CC(=O)N1[C@@H](CO)[C@@H](c2ccccc2)[C@@H]1CNC(=O)CN1CCOCC1,-2.04% (inactive)
2,COCC(=O)N(C[C@@H]1N[C@H](CO)[C@H]1c1ccc(-c2cccnc2)cc1)C(C)C,-2.06% (inactive)
3,COc1cc2nc(C3CCC3)n(NC(=O)C3CCCC(OC)C3)c(=O)c2cc1OC (centres undefined),7.08% (inactive)
4,CC1(C)CC(=O)c2cnc(NC(=O)c3ccco3)nc2C1,1.49% (inactive)
5,COc1ccc(C#Cc2ccc([C@@H]3[C@@H](CO)N4CCCCN(C(=O)Nc5ccccc5)C[C@H]34)cc2)cc1,-28% [at 12 µM] (inactive)
6,COCC(=O)N(C[C@@H]1[C@@H](c2ccccc2)[C@H](CO)N1C(=O)NC(C)C)C(C)C,2.09% (inactive)
7,CC(=O)N(C)C[C@@H]1[C@@H](c2ccc(-c3cccc(C#N)c3)cc2)[C@H](CO)N1C(C)=O,-9.1% (inactive)
8,CCCNC(=O)N1[C@H](CO)[C@H](c2ccc(-c3ccccc3)cc2)[C@@H]1CNC(C)=O,-2.1% (inactive)
9,CCN(C[C@H]1N[C@H](CO)[C@H]1c1ccc(-c2ccc(F)cc2)cc1)C(=O)COC,-5.25% (inactive)
10,CC(C)C#Cc1ccc2c(c1)O[C@H](CN(C)C(=O)c1ccncc1)[C@H](C)CN([C@@H](C)CO)S2(=O)=O,2.1% (inactive)
11,Cc1cccc(NC(=O)Nc2ccc3c(c2)C(=O)N(C)[C@H]2CC[C@@H](CC(=O)NCc4ccccc4Cl)O[C@H]2CO3)c1,-11.4% (inactive)
12,C[C@@H]1CN([C@H](C)CO)S(=O)(=O)c2ccc(C3=CCCC3)cc2O[C@@H]1CN(C)C(=O)c1ccc(F)cc1,-21.9% (inactive)
13,CCOC(=O)c1nc(C)n(-c2ccc(Cl)cc2Cl)n1,-2.63% (inactive)
14,Cc1ccc(-c2nc(C(Cl)Cl)c3ccccc3n2)cc1,-34.8% (inactive)
15,CN1C(=O)c2cc(NC(=O)c3ccc4c(c3)OCO4)ccc2OC[C@@H]2O[C@@H](CC(=O)O)CC[C@@H]21,-26.2% (inactive)
16,COCC(=O)NC[C@@H]1[C@H](c2ccc(C3=CCCC3)cc2)[C@@H](CO)N1C(=O)C1CC1,-14.2% [at 23.5 µM] (inactive)
17,COc1ccc(C(=O)N2C[C@H]3[C@@H](c4ccccc42)[C@@H](CO)N3C(=O)Cc2ccccn2)cc1,-2.33% (inactive)
18,CCCC#Cc1ccc2c(c1)O[C@H](CN(C)C(=O)COC)[C@H](C)CN([C@@H](C)CO)S2(=O)=O,-6.09% (inactive)
19,COCCN(C[C@@H]1[C@H](c2ccccc2)[C@@H](CO)N1C(=O)C1CCC1)C(C)=O,-9.91% [at 23.5 µM] (inactive)
